Data published in PubChem BioAssay AID463082 (The Scripps Research Institute Molecular Screening Center, 2010).
Among all 330,000 compounds or so, about 4,900 (1.5%) were called active. This is one part of a sample in which actives are shown more often than they occur.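 Rule for the calls: active = inhibition above the mean inhibition across the screen plus 3 SD (cut at about 25% in these data); inactive = the rest.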

What follows are compounds tested against Platelet-activating factor acetylhydrolase (Homo sapiens) (UniProt Q13093) (assay: pPAFAH enzyme inhibitors, primary screen, biochemical, fluorescence polarization, human (AID 463082;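 note: inhibitors block binding of the rhodamine activity-based probe so polarization drops; 0% = enzyme with DMSO and 100% = wells lacking pPAFAH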)). Conditions: recombinant pPAFAH, FP-rhodamine probe fluorescence polarization; at 3.39 µM; active compounds read high.
Platelet-activating factor acetylhydrolase (Homo sapiens), sequence (Q13093 whole entry, looked up): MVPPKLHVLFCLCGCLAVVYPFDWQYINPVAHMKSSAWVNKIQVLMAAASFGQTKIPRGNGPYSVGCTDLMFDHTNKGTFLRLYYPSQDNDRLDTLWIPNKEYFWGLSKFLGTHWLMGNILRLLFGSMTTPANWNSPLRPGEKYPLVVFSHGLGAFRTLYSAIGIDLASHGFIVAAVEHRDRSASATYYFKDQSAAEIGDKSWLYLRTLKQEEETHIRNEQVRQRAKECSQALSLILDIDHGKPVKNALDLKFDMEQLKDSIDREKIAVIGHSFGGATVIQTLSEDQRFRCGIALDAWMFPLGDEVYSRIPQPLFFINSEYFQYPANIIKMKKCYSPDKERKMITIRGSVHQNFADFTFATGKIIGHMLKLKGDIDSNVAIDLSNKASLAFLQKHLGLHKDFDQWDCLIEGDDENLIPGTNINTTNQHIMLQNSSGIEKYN

inhibition, inactive:
CCC1CCCCN1C(=S)NC(=O)c1ccco1 (centres undefined) -4.39%, COc1ccccc1N(CC(=O)Nc1ccc(C)cc1Cl)S(=O)(=O)c1cccs1 6.13%, Cc1ccc(C(=O)N/C(=C/c2cccs2)C(=O)NCC2CCCO2)cc1 (centres undefined) -4.31%, CNC(=S)NNC(=O)c1oc2nc(-c3ccccc3)cc(-c3ccco3)c2c1N 11%, Cc1ccsc1C(=O)OCC(=O)NCCc1ccccc1 2.4%, O=c1c2c(-c3ccccc3)ccnc2[nH]n1-c1ccccc1 16.9%, COCCN1C(=O)C(=O)/C(=C(/O)c2ccc(S(=O)(=O)N3CCCCC3)cc2)C1c1ccc(OC)c(OC)c1 (centres undefined) -2.4%, O=C(COC(=O)CC1CC2CCC1C2)NC(=O)NC1CCCC1 (centres undefined) 2.89%, O=C(NC1CCCC1)c1cc(-c2ccccc2)on1 8.25%, COc1ccc(OCC(=O)OCCN(C)C)cc1 0.82%, COc1ccc(OCC(=O)NCCc2ccc(S(N)(=O)=O)cc2)cc1 -2.47%, O=S(=O)(Oc1ccccc1C(=S)N1CCOCC1)c1ccc(Cl)cc1 4.58%, O=C(COC(=O)Cc1ccc(Br)cc1)Nc1ccc(N2CCOCC2)cc1 6.93%, Cc1ccccc1Cn1nc(C)c(NC(=O)C(F)(F)F)c1C -5.3%, CCC1(CC)C(=O)C2=C3C1[C@H](C(=O)OC)C=C(C(=O)OC)C[C@H]3[C@H]1C(=O)N(Cc3ccccc3)C(=O)[C@H]1[C@H]2C (some centres undefined) 9.48%, CCCCN1C(=O)/C(=C/C=C2/C=Cc3ccccc3N2CC)SC1=S -3.21%, N#CCc1c(C#N)c(N)nc(N2CCCC2)c1C#N -3.2%, O=C(Nc1ccc(Br)cc1)c1cc(S(=O)(=O)Nc2ccccn2)ccc1Cl 4.67%, O=C(c1ccco1)N(Cc1nc2ccccc2c(=O)[nH]1)C1CCCC1 2.71%, N#Cc1c(NC(=O)C2CCCO2)sc2c1CCCCC2 (centres undefined) -1.14%, C/C(=N/N1CCN(Cc2cccc3ccccc23)CC1)c1cccnc1 -3.57%, COc1cccc(COC(=O)C2CCN(S(=O)(=O)c3cccs3)CC2)c1OC 0.21%, CCCCNC(=O)CCn1c(=O)c2ccccc2n(Cc2cc(C)ccc2C)c1=O 1.95%, CC1CCCCC1NC(=O)COC(=O)Cc1ccc(Br)cc1 (centres undefined) 23.6%, Cc1cc(=O)n2nc(N3CCCC(C(=O)NCc4cccc(Cl)c4)C3)sc2n1 (centres undefined) 1.7%, CN=C1S/C(=C\c2c(OC)cc(OC)cc2OC)C(=O)N1C -0.42%, Oc1ccc2ccccc2c1N=Nc1nccs1 17.6%, Cc1cc(/C=C2\SC(=Nc3ccc(N4CCOCC4)cc3)N(C)C2=O)c(C)n1-c1cccnc1 2.99%, O=C(N/N=C\c1cccnc1)c1cc(-c2ccccc2)nc2c(Cl)cccc12 -1.21%, CCOc1ccccc1NS(=O)(=O)c1c[nH]c(C(=O)OC)c1 -0.19%, COc1ccc(/C=C2\SC(=S)N(CCC(=O)Nc3cccc(C(=O)O)c3)C2=O)cc1OC -14.2%, N/C(=N\S(=O)(=O)c1ccc(Cl)cc1)N1CCOCC1 7.38%, O=C(COc1ccccc1)N1CCN=C1SCc1cccc(F)c1 4.42%, Cn1cccc1/C=N/NC(=O)c1ccc(OC(F)(F)C(F)F)cc1 6.18%, COc1ccc(CN2CC(C(=O)NCCN3CCN(c4ccccc4F)CC3)CC2=O)cc1 (centres undefined) -3.16%, Nn1c(SCC(=O)NC2CCCc3ccccc32)nnc1C1CC1 (centres undefined) -1.35%, CC/C(=N\NC(=O)c1ccccc1Cl)c1ccc(Br)s1 2.32%, CN(C(=O)CC1C(=O)NCCN1Cc1ccc(F)cc1Cl)C1CCCCC1 (centres undefined) -3%, COc1ccc(C(=O)/C=C/c2cccnc2)c(OC)c1 -1.82%, Cc1cc(NC(=O)C(C)N2C(=O)c3ccccc3S2(=O)=O)no1 (centres undefined) 5.49%, O=C(N[C@@H]1C/C=C\C[C@@H](CC(=O)N(CCO)Cc2ccccc2)C(=O)N[C@H](Cc2ccccc2)COC1=O)OCC1c2ccccc2-c2ccccc21 7.18%, CSc1ccc(CNC(=O)c2ccc(NC(=O)C3=CSCCO3)cc2)cc1 -5.55%, COc1ccc(S(=O)(=O)NCc2cccnc2)cc1NC(=O)c1ccc(C)cc1 0.8%, CCN1C(=O)[C@@H]2[C@@H](c3ccc(-c4ccc(OC)cc4)c(OC)c3)N3CCC[C@@]3(C(=O)OC)[C@@H]2C1=O 2.25%, COc1ccc(CN2C3CCCC2CC(NC(=O)c2cccc(F)c2)C3)cc1 (centres undefined) 0.56%, COc1ccc(-n2nnnc2-c2nc3ccccc3s2)cc1 -4.42%, CC(C)Nc1ccc(-n2nc3ccccc3[n+]2[O-])cc1 -0.33%, O=C(NCc1ccc(F)cc1)C1CCC(CNc2c(N3CCOCC3)c(=O)c2=O)CC1 (centres undefined) 1.22%, Cc1cc(O)c(Sc2ccccc2)c(=O)o1 3.25%, Cc1ccccc1Nc1nnc(SCC(=O)c2cc3ccccc3o2)s1 2.17%, CN(C)c1nccc(NCc2ccccc2)c1C#N 5.61%, CCOC(=O)c1cc(C#N)c(N2CCCCC2)nc1-c1ccccc1 4.27%, O=C(NCc1cccc(Cl)c1)C1CCN(c2nnc(N3CCCC3=O)s2)CC1 3.53%, O=C(COc1ccc(S(=O)(=O)NCc2ccccc2)cc1)N1CCOCC1 4.78%, COCCNc1cc(-c2ccccc2)nc2cc(-c3cccc(F)c3)nn12 -13.5%, COc1cccc(CNC(C)C(=O)Nc2ccc(S(=O)(=O)N3CCCC3)cc2)c1 (centres undefined) -5.3%, N#CC1(NC(=O)COC(=O)Cc2n[nH]c(=O)c3ccccc23)CCCCC1 0.43%, CONc1nc2nonc2nc1NOC 4.61%, Cc1sc2nc(CSCC(=O)NC3CCCCC3)[nH]c(=O)c2c1C 9.75%, C[C@H](NC(=O)c1ccccc1Cl)C(=O)OCCOc1cccc(Cl)c1 0.09%, Cc1ccc(-c2cc(C(=O)NCc3cn(C)nc3C)c3cc(Br)ccc3n2)cc1 2.72%, COc1cc(C2C(C#N)=C(N)Oc3n[nH]c(-c4ccccn4)c32)cc(OC)c1OC (centres undefined) 2.74%, Cc1ccc(O/C=C2\OC(=O)c3ccccc32)cc1 -0.55%, CCOc1ccc(N2CC(C(=O)NCCN3C(=O)S/C(=C\c4cccnc4)C3=O)CC2=O)cc1 (centres undefined) 8.89%, Cc1nn(C)cc1C(=O)c1ccccc1 -11.2%, COC(=O)c1c(NC(C)=O)sc(C(=O)Nc2ccccc2OC)c1C -5.75%, COc1cc(CNC2CCCC2)c(Br)cc1OCc1ccccc1 1.42%, CCC(C(=O)OCC(=O)Nc1ccc(C(=O)Nc2ccc(OC)cc2)cc1)c1ccccc1 (centres undefined) 2.28%, CCc1cccc2c(=O)c(C(=O)NCCCOC)c[nH]c12 3.69%, CC(C)C[C@H](NC(=O)N1CCn2c1nc1ccccc12)C(=O)NC1CC1 1.86%, Cc1cccc(C)c1N1CCN(S(=O)(=O)N2CCCCC2)CC1 0.66%, O=C(N/N=C/c1c[nH]c2ccccc12)c1cc2ccccc2o1 15.3%, CS(=O)(=O)N1CCCC(C(=O)Nc2ccccc2C(F)(F)F)C1 (centres undefined) -1.76%

inhibition, active:
O=C(NCc1ccccc1CN1CCCC1)c1cccc(S(=O)(=O)Nc2ccc(F)cc2)c1 31.6%, COc1ccc(C(CNC(=O)c2ccc(S(=O)(=O)Nc3ccccc3C)cc2)N2CCOCC2)cc1 (centres undefined) 33.2%, CC1(OC(=O)C2CCCC2)C(=O)C=C2C=C(c3ccc(C#N)cc3)OC=C2C1=O (centres undefined) 52.5%, Cc1cccc(C)c1Nc1nnc(SCC(=O)Nc2sccc2C#N)s1 27.6%, O=C(Nc1ccc(-c2csc(Nc3cccc(C(F)(F)F)c3)n2)cc1)c1cccc(C(F)(F)F)c1 28.4%, Cc1ccc(N=C2NC(=O)/C(=C/C=C/c3ccco3)S2)cc1C 57.3%, CN(C)S(=O)(=O)c1ccc(N2CCCC2)c(C(=O)NCc2ccccc2)c1 27.1%, O=C(N/N=C/c1cccnc1)c1cc2ccccc2cc1O 58%, COc1ccc(NC(=O)COC(=O)c2ccc(NS(=O)(=O)/C=C/c3ccccc3)cc2)cc1 33.1%, Cc1ccc(-c2nn(-c3ccccc3)cc2/C=C2\SC(=S)N(CCCCCC(=O)O)C2=O)o1 31.3%, CN(C)[C@@H]1C(=O)C(C(N)=O)=C(O)[C@@]2(O)C(=O)C3=C(O)c4c(O)ccc(Cl)c4[C@@H](O)[C@H]3C[C@@H]12 49.4%, NC(=O)c1sc2nc3c(c(-c4ccccc4)c2c1N)CCC3 25.1%, COc1ccccc1C(CNC(=O)c1cccc(S(=O)(=O)Nc2ccc(F)cc2)c1)N(C)C (centres undefined) 28.3%, COCC(C)NC(=O)c1ccc(-n2nc(C(F)(F)F)cc2-c2cccs2)cc1 (centres undefined) 35.9%, Cc1cc(N2CCCC2)ccc1NC(=O)COc1ccc(Cl)cc1 27.4%, Nc1ccc2nc3c(=O)[nH]c(=S)[nH]c3nc2c1 47.8%
